Screens from PubChem.
Shown are actives, neighbours in structure and some others; about 3.7% of the full set was active somewhere.
GLP-1R inv ag: qHTS of GLP-1 Receptor Inverse Agonists (Inhibition Mode); Glucagon-like peptide 1 receptor (Homo sapiens), P43220; HEK293 GLP-1R CRE-luciferase, luminescence, 24 h; GLP-1R form is constitutively active; Potency, µM (series often up to 38.3 µM), inactives show at the top dose activity change, negative = inhibition, hits mostly inhibitors; actives 1.6% (n = 410,000); further: on the % scale 0 is the no-effect control and ±100 the full control effect; nearly all actives have a fitted effect of over 55% in size
Target sequence (P43220 whole entry, looked up): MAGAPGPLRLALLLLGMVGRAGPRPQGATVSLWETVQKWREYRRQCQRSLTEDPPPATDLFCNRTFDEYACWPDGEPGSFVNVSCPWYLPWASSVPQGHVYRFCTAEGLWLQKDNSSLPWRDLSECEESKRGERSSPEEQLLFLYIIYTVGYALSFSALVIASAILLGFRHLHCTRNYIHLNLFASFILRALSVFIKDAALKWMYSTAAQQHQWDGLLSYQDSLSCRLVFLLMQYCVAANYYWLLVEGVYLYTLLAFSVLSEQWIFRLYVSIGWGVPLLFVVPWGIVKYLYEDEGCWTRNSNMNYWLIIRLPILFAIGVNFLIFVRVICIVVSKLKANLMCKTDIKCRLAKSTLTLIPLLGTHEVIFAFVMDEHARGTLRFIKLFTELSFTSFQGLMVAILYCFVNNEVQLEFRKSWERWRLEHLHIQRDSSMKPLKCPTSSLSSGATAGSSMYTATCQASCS
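HEK293 cells stably co-expressing constitutively active GLP-1R and a cAMP-responsive luciferase reporter were seeded in DMEM with 10% Nu serum, given compounds after 12 h, and incubated 24 h at 37 deg C. Luminescence was then read.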
TGFb SMAD3 inh: qHTS for Inhibitors of TGF-b; actives 1.2% (n = 410,000); HepG2 CAGA-GFP TGF-b/SMAD3 reporter, GFP fluorescence, 18 h; TGF-beta stimulated, 500 pg/mL final; Potency, µM (doses to about 46.1 µM), for the others: at the highest dose activity, negative = inhibition, actives largely listed as inhibitors; AID 588855, 2011; further: on the % scale 0 is the no-effect control and ±100 the full control effect; nearly all actives have a fitted effect of over 65% in size
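Smad-responsive CAGA-GFP expression was quantified in HEPG2 cells exposed to compounds and 500 pg/mL final TGF-beta for 18 h at 37 degrees C; unstimulated wells defined full inhibition.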
S2 tox: Viability Counterscreen for Primary qHTS for Inhibitors of ATXN expression; actives 0.49% (n = 400,000); S2 cells (HEK-293 line with an ATXN2-luciferase reporter) viability, CellTiter-Fluor protease fluorescence, 24 h; Potency, µM (titrated, usually from 56.7 µM), hits mostly cytotoxic; AID 651635, 2014; further: nearly all actives have a fitted effect of over 40% in size
HepG2 tox: qHTS for Inhibitors of TGF-b: Cytotox Counterscreen; HepG2 CAGA-GFP viability, ATP luminescence, 18 h; Potency, µM (doses to about 46.1 µM), for the others: top-dose activity change, negative = cytotoxicity, actives largely listed as cytotoxic; actives 0.76% (n = 410,000)
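HepG2 CAGA-GFP cells (1000/well, DMEM with 1% FBS) received compound, then TGF-beta at 500 pg/mL final, and were incubated 18 hours at 37 degrees C. Viability was read by CellTiter-Glo luminescence. Media-only wells were set as complete cell-killing and DMSO as no toxicity.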
ATXN2 expr inh: Primary qHTS for Inhibitors of ATXN expression | Potency, µM (top dose mostly 57 µM), inactives show at the highest dose activity change, negative = inhibition, actives largely listed as inhibitors | actives 0.72% (n = 360,000) | HEK-293 ATXN2-luciferase reporter, luminescence, 24 h; further: on the % scale 0 is the no-effect control and ±100 the full control effect; nearly all actives have a fitted effect of over 55% in size
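qHTS (up to 57 uM final) was run with 24 h compound exposure of reporter cells at 37 °C. Each well was multiplexed: SteadyGlo luminescence measured ATXN2-luciferase expression after a fluorogenic Gly-Phe-AFC viability readout (25 uM final).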
GLP1R ag: qHTS of GLP-1 Receptor Agonists; Glucagon-like peptide 1 receptor (Homo sapiens), P43220; HEK293 GLP-1R CRE-luciferase, luminescence, 4-6 h; cells express a hypersensitive GLP-1R form; Potency, µM (top dose mostly 45.6 µM), for inactives: at the highest dose activation, hits mostly activators; actives 0.007% (n = 380,000); AID 624172, 2012; further: % of control where 0% means no effect
Active calls of the source: *; ! = not active in a repeat. The call rests on the fitted dose curve; in most records, active means well fitted curve in the direction sought with a large enough effect; inconclusive means small, poorly fitted or top-dose-only effect, or another doubt; inactive means no such curve, though single readings can be large; an effect the other way counts as inactive or inconclusive. Potency means the concentration at half of the fitted maximal effect.

How did Cc1cccc(-c2cnc(C)nc2C2CCCN(C(=O)c3cccc(Cn4cccn4)c3)C2)c1 (stereo not given) do in these assays?
S2 tox: inactive

What do the screens show for `CC(=O)Nc1c(C(=O)Nc2cccc(C)c2)nnn1-c1ccc(C)cc1`?
GLP-1R inv ag: inconclusive; TGFb SMAD3 inh: inconclusive; S2 tox: inactive; HepG2 tox: -48.1%; ATXN2 expr inh: -14.7%; GLP1R ag: -9.6%

Results for CCN(CC)CCOc1ccc(Nc2ncc3cc(-c4c(Cl)cccc4Cl)c(=O)n(C)c3n2)cc1 ?
ATXN2 expr inh: 1.72µM*

Results for COc1ccc(Cl)c(Cn2cnc3c(cnn3C(C)(C)C)c2=O)c1F ?
TGFb SMAD3 inh: 1.4%; HepG2 tox: 1.2%

What do the screens show for `O=C(CCl)NCCCCCCCCCNC(=O)CCl`?
GLP-1R inv ag: inconclusive; TGFb SMAD3 inh: inconclusive; S2 tox: 10µM*; HepG2 tox: -40.4%; ATXN2 expr inh: -38.2%; GLP1R ag: 8.7%

What do the screens show for `CC1CCCCN1C(=O)COC(=O)c1ccc(S(C)(=O)=O)c([N+](=O)[O-])c1` (stereo not given)?
TGFb SMAD3 inh: inconclusive; HepG2 tox: 7.94µM*

Results for COC(=O)Cn1c(=O)c2cccn2c2ccc(F)cc21 ?
GLP-1R inv ag: 2.1%; TGFb SMAD3 inh: 25.4%; S2 tox: inactive; HepG2 tox: 2.7%; ATXN2 expr inh: 5.4%

Results for Cc1ncc2c(c1CNC(=O)c1ccc3c(c1)OCO3)CCN(C(=O)c1ccoc1)C2 ?
S2 tox: inactive

Results for COc1ccc(OC)c(NC(=O)c2cccc(N3C(=O)C4C5C=CC(C6CC56)C4C3=O)c2)c1 (stereo not given) ?
GLP-1R inv ag: inconclusive; TGFb SMAD3 inh: inconclusive; S2 tox: 14.1µM*; HepG2 tox: -16.0%; GLP1R ag: 15.2%

How did C=C1C[C@@]2(O)O[C@@]3(C[C@H]2C(C)C)[C@H](C)CC[C@H]13 do in these assays?
ATXN2 expr inh: -2.9%

What do the screens show for `CCN(CC)CCOc1ccc(C=NNc2nc3c([nH]2)c(=O)n(C)c(=O)n3C)cc1`?
GLP-1R inv ag: 5.7%; TGFb SMAD3 inh: 12.0%; S2 tox: inactive; HepG2 tox: -61.8%; ATXN2 expr inh: 5.7%; GLP1R ag: 10.6%

What do the screens show for `Cc1cc(/C=C2\SC(=S)N(C)C2=O)c(C)n1-c1cccc(O)c1`?
GLP-1R inv ag: 2.82µM*; TGFb SMAD3 inh: -5.0%; S2 tox: inactive; HepG2 tox: 2.5%; ATXN2 expr inh: 43.7%; GLP1R ag: -3.3%

How did CC(C)C[C@@H](CO)N(Cc1ccccc1)S(=O)(=O)N(Cc1ccccc1)[C@H](CO)CC(C)C do in these assays?
GLP-1R inv ag: inconclusive; TGFb SMAD3 inh: 11.2µM*!; S2 tox: inconclusive; HepG2 tox: -114.8%; ATXN2 expr inh: inconclusive; GLP1R ag: -2.9%

How did N#C/C(=C\c1cccc([N+](=O)[O-])c1)C(=O)NCc1ccc(Cl)cc1 do in these assays?
GLP-1R inv ag: inconclusive; TGFb SMAD3 inh: inconclusive; S2 tox: inconclusive; HepG2 tox: -27.9%; ATXN2 expr inh: 23.8µM*; GLP1R ag: 6.6%

Results for O=C(COc1ccccc1Cl)Nc1ccc(N2CCN(C(=O)c3ccccc3)CC2)cc1 ?
GLP-1R inv ag: inconclusive; TGFb SMAD3 inh: inconclusive; S2 tox: inconclusive; HepG2 tox: -28.3%; ATXN2 expr inh: 17.8µM*; GLP1R ag: -5.7%

How did CN(CC(=O)O)c1ccc(/C=C2\C=Cc3ccccc32)cc1 do in these assays?
TGFb SMAD3 inh: inconclusive; HepG2 tox: 2.2%

What do the screens show for `O=C(NCC1Cc2cc(F)cc(-c3cccnc3)c2O1)c1cnn(-c2ccccc2)c1` (stereo not given)?
S2 tox: inactive

Results for CCc1ccc(Nc2cc(C(=O)NCCCN(C)c3ccccc3)c3ccccc3n2)cc1 ?
GLP-1R inv ag: 3.9%; TGFb SMAD3 inh: inconclusive; HepG2 tox: -14.2%

What do the screens show for `CCn1cc(CN2CCN(Cc3ccccc3)C(CCO)C2)c2ccccc21` (stereo not given)?
GLP-1R inv ag: 10µM*; TGFb SMAD3 inh: -10.5%; S2 tox: inactive; HepG2 tox: -29.3%; ATXN2 expr inh: -32.6%; GLP1R ag: -0.2%

Results for COc1cc(NS(=O)(=O)c2ccc(C)cc2)c2ncccc2c1 ?
GLP-1R inv ag: inconclusive; TGFb SMAD3 inh: inconclusive; S2 tox: inconclusive; HepG2 tox: -26.2%; ATXN2 expr inh: 4.47µM*; GLP1R ag: 14.0%

What do the screens show for `COC1(OC)C=CC(=O)C=C1NC(=O)c1ccccc1OC(C)=O`?
TGFb SMAD3 inh: 11.2µM*; S2 tox: 14.1µM*; HepG2 tox: -4.4%; ATXN2 expr inh: 17.8µM*; GLP1R ag: -7.3%
